Some test systems named below: SK-MEL-2 melanoma; EKVX NSCLC; SN12C renal; UO-31 renal; TK-10 renal; ACHN renal; CAKI-1 renal; A498 renal; CCRF-CEM leukemia; MOLT-4 leukemia.
What all share (test): NCI-60 one-dose screen, 48 h (100 = growth as untreated, 0 = no growth, -100 = all killed)
Holding throughout (conditions): 10 µM unless noted

About 83,000 compounds went through this panel and 20% of them were active in at least one assay; those are over-represented in the sample as a whole.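 Assay: single dose, 48 h. Readout: percent growth (0 = no net growth; negative = cell death). Active: <10.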 Unmarked numbers belong to inactive results. The source made the active and inactive calls.

In the case of `Cc1ccc(S(=O)(=O)Nc2ccc(-c3cc(-c4cccc(F)c4)c(C#N)c(=O)[nH]3)cc2)cc1`, the growth in the experiment on SK-MEL-2 melanoma is 112%; with EKVX NSCLC, 83.4%; in the experiment on SN12C renal, 83.7%; in the experiment on UO-31 renal it was 68.6%; in the experiment with TK-10 renal, 115%; in the experiment with ACHN renal, 91.3%. Also, the growth is 60.2% in the experiment on CAKI-1 renal, 85.2% with A498 renal, 68.4% with CCRF-CEM leukemia and 76.9% in the experiment on MOLT-4 leukemia.
In the case of `C=C(C)[C@@H]1CC[C@]2(C(=O)OC)CC[C@]3(C)[C@H](CC[C@@H]4[C@@](C)(CC/C(N)=N/O)[C@H](C(=C)C)CC[C@]43C)[C@@H]12`, the growth in the experiment on SK-MEL-2 melanoma is 97.9%; in the experiment with EKVX NSCLC, 97%; in the experiment with SN12C renal, 97.2%; in the experiment with UO-31 renal, 93%; in the experiment with TK-10 renal, 105%; with ACHN renal, 101%. The growth in the experiment on CAKI-1 renal is 77.7%; in the experiment with A498 renal it was 95.1%; in the experiment on CCRF-CEM leukemia, 107%; with MOLT-4 leukemia, 92.4%.
With `CC(C)=CCC[C@](C)(O)[C@H]1CC[C@]2(C)[C@@H]1CC[C@@H]1[C@@]3(C)C/C(=C/c4ccc(Br)cc4)C(=O)C(C)(C)[C@@H]3CC[C@]12C`, the growth is 113% in the experiment on SK-MEL-2 melanoma; 94.3% in the experiment with EKVX NSCLC; 88% with SN12C renal; 70.4% in the experiment with UO-31 renal; 130% in the experiment on TK-10 renal; 98.1% with ACHN renal. In addition, the growth in the experiment on CAKI-1 renal is 64.7%; in the experiment with A498 renal it was 80.8%; with CCRF-CEM leukemia it was 83.4%; in the experiment with MOLT-4 leukemia it was 84.1%.
Turning to `COC(=O)[C@]12CC[C@@H](C(C)=O)[C@@H]1[C@H]1CC[C@@H]3[C@@]4(C)C/C(=C/c5cccnc5)C(=O)C(C)(C)[C@@H]4CC[C@@]3(C)[C@]1(C)CC2`, the growth in the experiment on SK-MEL-2 melanoma was 68.1%; in the experiment on EKVX NSCLC, 85.8%; with SN12C renal, 57.7%; with UO-31 renal, 56.6%; in the experiment with TK-10 renal it was 133%; in the experiment with ACHN renal it was 32.5%. Further, the growth in the experiment on CAKI-1 renal is 51%; in the experiment on A498 renal it was 80.6%; in the experiment with CCRF-CEM leukemia, 7.57% (active); in the experiment with MOLT-4 leukemia, 5.47% (active).
For `C=CC(=O)N[C@H](Cc1ccc(-c2cc(Cl)cc(Cl)c2)cc1)[C@H](O)[C@@H](O)C(=O)O`, the growth in the experiment on SK-MEL-2 melanoma is 90%; in the experiment on EKVX NSCLC it was 90%; with SN12C renal, 98.5%; in the experiment with UO-31 renal, 86.8%; with TK-10 renal, 81.7%; in the experiment on ACHN renal, 101%. Moreover, the growth with CAKI-1 renal is 84%; with A498 renal, 80.6%; in the experiment with CCRF-CEM leukemia it was 80.2%; with MOLT-4 leukemia it was 102%.
`O=c1[nH]c(=S)[nH]c2nc[nH]c12`: the growth in the experiment with SK-MEL-2 melanoma was 117%; in the experiment on EKVX NSCLC, 97.2%; in the experiment on SN12C renal it was 96.2%; with UO-31 renal, 62.7%; in the experiment with TK-10 renal, 113%; in the experiment on ACHN renal, 104%. The growth with CAKI-1 renal was 108%; with A498 renal, 93.4%; in the experiment with CCRF-CEM leukemia, 106%; with MOLT-4 leukemia, 97.8%.
For the compound `CC(C)(C)c1ccc(OCCCCCCCN2CCNCC2)cc1`, the growth was 103% in the experiment on SK-MEL-2 melanoma; 70% with EKVX NSCLC; 58.8% in the experiment with SN12C renal; 33.3% in the experiment with UO-31 renal; 105% in the experiment on TK-10 renal; 13.6% in the experiment with ACHN renal. Also, the growth with CAKI-1 renal was 44.8%; in the experiment on A498 renal, 79.9%; with CCRF-CEM leukemia, 17.8%; in the experiment with MOLT-4 leukemia, 0.604% (active).
For the compound `CC[C@H](CC[C@@H](C)[C@H]1CC[C@H]2[C@@H]3/C(=C/c4cccnc4)C(=O)C4=CC(=O)CC[C@]4(C)[C@H]3CC[C@]12C)C(C)C`, the growth was 103% in the experiment on SK-MEL-2 melanoma; 99% with EKVX NSCLC; 86.3% in the experiment with SN12C renal; 65.4% in the experiment on UO-31 renal; 112% in the experiment on TK-10 renal; 93.9% with ACHN renal. Besides, the growth is 77.9% with CAKI-1 renal, 98.3% in the experiment on A498 renal, 43.4% in the experiment on CCRF-CEM leukemia and 67.5% in the experiment on MOLT-4 leukemia.
As to `COc1cccc(-c2nn(-c3ccccc3)cc2-c2ccnc(NCCCN)c2)c1`, the growth in the experiment on SK-MEL-2 melanoma is 26.3%; with EKVX NSCLC, 66.7%; in the experiment on SN12C renal, 50.9%; with UO-31 renal, 51.6%; in the experiment on TK-10 renal it was 72.2%; in the experiment on ACHN renal, 82.7%. For the same compound, the growth was 83.5% in the experiment on CAKI-1 renal, 42.3% in the experiment with A498 renal, 29.3% with CCRF-CEM leukemia and 22.9% with MOLT-4 leukemia.
Take `Cn1c(=O)c2c(nc(Br)n2CC(=O)Nc2ccc(F)cc2)n(C)c1=O`: the growth in the experiment with SK-MEL-2 melanoma is 99.1%; with EKVX NSCLC, 102%; in the experiment on SN12C renal, 109%; in the experiment on UO-31 renal, 80.9%; in the experiment with TK-10 renal, 115%; in the experiment with ACHN renal, 104%. For the same compound, the growth in the experiment on CAKI-1 renal was 95.9%; with A498 renal it was 117%; in the experiment on CCRF-CEM leukemia, 90.1%; in the experiment on MOLT-4 leukemia it was 91.9%.
In the case of `COc1ccc(C(=O)c2ccc(C)cc2)c(OC)c1OC`, the growth in the experiment on SK-MEL-2 melanoma was 60.3%; in the experiment on EKVX NSCLC it was 92.7%; in the experiment with SN12C renal, 91.8%; with UO-31 renal, 72.6%; with TK-10 renal, 97.7%; with ACHN renal, 97.3%. Also, the growth was 64.8% in the experiment on CAKI-1 renal, 70.1% in the experiment on A498 renal, 89% in the experiment with CCRF-CEM leukemia and 46.8% in the experiment with MOLT-4 leukemia.
In the case of `Cn1cnc2c1c(=O)n(CCC(=O)Nc1ccc(F)cc1)c(=O)n2C`, the growth is 105% with SK-MEL-2 melanoma; 107% in the experiment on EKVX NSCLC; 102% in the experiment on SN12C renal; 92.7% in the experiment with UO-31 renal; 92.7% with TK-10 renal; 114% in the experiment with ACHN renal. Besides, the growth in the experiment on CAKI-1 renal is 93.7%; with A498 renal, 96.8%; in the experiment with CCRF-CEM leukemia, 99.5%; with MOLT-4 leukemia it was 106%.
